CDC25B-CDK2 inh: primary biochemical HTRF screen for blockers of M-phase inducer phosphatase 2 binding to CDK2/cyclin A. P30305+P24941. HTRF CDC25B-CDK2/CyclinA binding, anti-His/anti-Flag; stronger effect = higher value. z-score (no concentration beside the values). 0.72% of 94,000 active. AID 1259370, 2018; in the data active = z-score above about 3.2
HIV TAR-Tat: TAR RNA-Tat peptide displacers, HIV-1, primary screen, biochemical, FRET, FAM/TAMRA-labeled Tat; HIV-1 TAR RNA, Tat peptide displacement FRET; stronger effect = higher value; z-score (test concentration not listed); 0.6% of 100,000 active; AID 1259389, 2018; active = z-score of 3 or more in at least 2 runs
Starred values were filed as active, the others as inactive; x = no result given. Sampled rows, rich in hits. Any-hit rate of the full collection: about 0.86%.

SMILES	CDC25B-CDK2 inh	HIV TAR-Tat
C=CCN(C(=O)CSc1nc2ncccc2o1)c1ccccc1	x	1.3
CCOC(=O)c1c(N)n(-c2ccc(C)c(C)c2)c2nc3ccccc3nc12	-2.2	1.6
CCCn1cnc2cc(NCc3ccc(C)cc3)ccc21	13*	0.51
Cc1noc2ncnc(N3CCC(C)CC3)c12	x	1.3
O=C(NCCO)c1ccc2nc3c4ccccc4c4ccccc4c3nc2c1	8.2*	x
Cc1cc(C)cc(Oc2ncnc3sc(C)cc23)c1	x	-1.2
O=C(CN1C(=O)c2ccccc2Sc2ncccc21)Nc1ccc2c(c1)OCO2	x	13*
CCNc1cc(N2CCCC(C(=O)OCC)C2)c2noc3c2c1C(=O)c1ccccc1-3 (configuration not stated)	-2	1.8
CCN(CC)S(=O)(=O)c1ccc2c(c1)CC(C(=O)N1CCN(c3ncccn3)CC1)N2C(C)=O (configuration not stated)	x	0.98
CC(=O)N1CCN(CCn2c(C)c3c(=O)n(-c4nc5ccccc5s4)[nH]c3cc2=O)CC1	-0.61	0.25
COCCOC(=O)C1=C(C)NC2=C(C(=O)CC(c3ccccc3)C2)C1c1cccc(OC)c1OC (configuration not stated)	-2.7	1.3
O=C(NCc1ccccc1)Nc1ccc2snnc2c1	11*	1.1
CCSc1ncc2c(=O)n(CC(=O)NCc3ccc4c(c3)OCO4)cnc2n1	x	13*
CCCCCOC(=O)c1[nH]c2c(c1C)C(=O)CC(c1cccs1)C2 (configuration not stated)	-1.3	2
COc1ccc(-c2nc(SCc3cc(=O)c4cccc(Cl)c4[nH]3)n[nH]2)cc1	x	6.8*
Cc1cc(C)n(CC(C)O)c(=O)c1C#N (configuration not stated)	16*	0.95
COCc1cc(C)nc2sc3c(c12)NC(C)N(C1CCCCC1)C3=O (configuration not stated)	-0.34	1
O=C(NCCc1ccccc1)Nc1c[nH]c(=O)[nH]c1=O	-0.76	1.1
O=C(O)/C=C/C(=O)Nc1ccc(C(F)(F)F)cc1NC(=O)/C=C/C(=O)O	-0.58	x
CSc1ccc(C2C(C#N)=C(N)OC3=C2CCc2ccccc23)cc1 (configuration not stated)	7.5*	x
Cc1ccccc1Nc1nc(NCc2ccco2)c2ccccc2n1	6*	-0.17
COc1ccc(NC(=O)c2sc(=S)n3c2[nH]c(=O)c2ccccc23)cc1OC	x	3.6
Cc1ccc(-c2nnc3sc(/C=C/c4ccco4)nn23)cc1	14*	20*
CC(C)=CCC/C(C)=C/CC/C(C)=C/CC/C(C)=C/CC/C(C)=C/CC/C(C)=C/CC/C(C)=C/CC/C(C)=C/CC/C(C)=C/CO	x	32*
Cc1occc1-c1nnc2sc(/C=C/c3ccccc3Cl)nn12	1.2	7.7*
SMILES	CDC25B-CDK2 inh	HIV TAR-Tat
COc1cccc2c1Oc1[nH]c(-c3ccc(O)cc3)nc(=S)c1C2	0.26	-0.64
CC(C)(C)C(=O)NCC(c1ccco1)S(=O)(=O)c1ccccc1 (configuration not stated)	x	2.1
O=C(O)c1ccc(-c2cc(C(=O)O)c3c(-c4ccccc4)[nH]nc3n2)cc1	x	1.8
O=C(Nc1ccc2c(c1)OCCO2)C1CCN(S(=O)(=O)c2ccc(Br)cc2)CC1	4.6*	1.6
CCOC(=O)C(C)c1nc2ccccc2[nH]c1=O (configuration not stated)	-0.92	x
Cc1ccccc1N1CSC2=C(C#N)C(c3ccc(Cl)cc3)CC(=O)N2C1 (configuration not stated)	2	-2.6
O=C(O)c1cc(O)c(O)c(O)c1	x	6.8*
COc1ccc(C(=O)c2cc3cc([N+](=O)[O-])ccc3o2)cc1	-1.4	x
CCc1ccc(C2CC(=O)Nc3cc4c(cc32)OCCO4)cc1 (configuration not stated)	4.4*	0.55
O=C(O)COc1ccc2c(c1)C(=O)c1cc(OCC(=O)O)ccc1-2	-0.19	7.2*
O=C(Nc1ccc2snnc2c1)NC1CCCC1	2	1.5
O=C1CC(=O)Nc2cc(S(=O)(=O)N3CCSc4ccccc43)ccc2N1	x	0.99
CC(C)Nc1cc(N2CCCC2)c2noc3c2c1C(=O)c1ccccc1-3	-1.7	-5
COc1cc(OC)c(-n2nnc(S(=O)(=O)c3ccccc3)c2C)cc1Cl	-0.41	1.6
CCNc1cc(N2CCN(C)CC2)c2noc3c2c1C(=O)c1ccccc1-3	-2.6	0.06
O=C(CCS(=O)(=O)c1ccc2c(c1)NC(=O)CS2)Nc1ccc(Cl)cn1	x	-1
Cc1c(-c2nc(-c3ccc4c(c3)OCO4)no2)nnn1-c1ccc(F)cc1	x	1.3
O=C1C(c2ccccc2)=C(Nc2cccc(F)c2)c2ccccc21	-0.39	1.5
CCS(=O)(=O)N1CCCc2ccc(NS(=O)(=O)c3cc(OC)ccc3OC)cc21	x	-0.11
